# From ChEMBL document CHEMBL3433997, “St. Jude Leishmania screening dataset” (2016)
# Key:
# Assay type in all cases: functional
# [1] = target: Solute carrier family 2, facilitated glucose transporter member 1 (Homo sapiens) (UniProt P11166); assay: ST_JUDE_LEISH: Cytotoxicity at 2uM final concentration against transgenic Leishmania Mexicana promastigotes LmGLUT1 that are glucose transport deficient and complemented with the human glucose transporter GLUT1. Activity is measured by DNA content using SYBR green in vitro
# [2] = target: Hexose transporter 1 (Plasmodium falciparum) (UniProt O97467); assay: ST_JUDE_LEISH: Cytotoxicity at 2uM final concentration against transgenic Leishmania Mexicana promastigotes LmPfHT that are glucose transport deficient and complemented with the Plasmodium falciparum hexose transporter. Activity is measured by DNA content using SYBR green in vitro
# [3] = target: Glucose transporter (Leishmania mexicana) (UniProt O61059); assay: ST_JUDE_LEISH: Cytotoxicity at 2uM final concentration against transgenic Leishmania Mexicana promastigotes LmGT2 that are glucose transport deficient and complemented with the L. Mexicana glucose transporter 2. Activity is measured by DNA content using SYBR green in vitro
# Solute carrier family 2, facilitated glucose transporter member 1 (Homo sapiens), sequence (P11166 whole entry): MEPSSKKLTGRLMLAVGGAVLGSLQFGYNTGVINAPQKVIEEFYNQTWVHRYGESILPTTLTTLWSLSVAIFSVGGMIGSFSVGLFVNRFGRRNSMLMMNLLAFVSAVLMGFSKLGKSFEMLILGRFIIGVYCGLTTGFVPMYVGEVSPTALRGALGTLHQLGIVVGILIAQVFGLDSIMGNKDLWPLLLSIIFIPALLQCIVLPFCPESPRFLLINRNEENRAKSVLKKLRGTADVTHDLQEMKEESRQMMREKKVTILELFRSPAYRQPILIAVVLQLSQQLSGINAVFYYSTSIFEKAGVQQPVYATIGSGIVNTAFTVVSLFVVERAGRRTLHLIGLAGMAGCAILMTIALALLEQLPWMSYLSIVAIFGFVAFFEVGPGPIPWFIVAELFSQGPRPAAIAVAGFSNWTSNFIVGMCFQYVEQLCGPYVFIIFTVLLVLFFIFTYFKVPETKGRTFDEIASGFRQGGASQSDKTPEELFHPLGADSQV
Compound,inhibition [1] [%],inhibition [2] [%],inhibition [3] [%]
Cc1ccc(OCCCCONC(=O)c2ccccc2)cc1,0.84,-1.51,-0.14
COc1cc2c(cc1OC)C(C(=O)Nc1cc(OC)c(OC)c(OC)c1)C(c1ccc(SC)cc1)N(C)C2=O (centres undefined),1.51,0.98,2.73
O=C(Nc1ccc(OC2CCN(Cc3ccccc3)C2)c(Cl)c1)c1ccco1 (centres undefined),5.7,6.46,4.97
O=C(NCc1cccc(F)c1)Nc1ccc(-c2cccc(-c3nc4ccccc4[nH]3)c2)cc1,2.57,4.32,-0.32
C=CCOc1ccc(C2C(C(=O)OC)=C(C)NC3=C2C(=O)c2ccccc23)cc1OC (centres undefined),-0.61,4.51,1.15
O=S(=O)(c1cccc(F)c1)c1ccc(Nc2ncnc3cc(Br)sc23)cc1Cl,3.23,2.8,-1.17
Cc1ccc(CNC(=O)[C@H](Cc2ccccc2)Nc2cc(C)nc(NCCc3ccc(F)cc3)n2)cc1,5.47,4.28,10.6
Cc1ccc(NC(=O)c2ccc(N3CCN(c4ccncc4)CC3)cn2)cc1F,109,95.4,102
CC(C)Sc1nncc(-c2cnnc(SC(C)C)n2)n1,-0.53,-0.11,0.07
N#CCCN1CCN(Cc2cccc(-c3ccc(-c4nc5ccccc5[nH]4)cc3)c2)CC1,2.32,3.22,0.84
CCOC(=O)c1c(CN(CC)CC)n(-c2ccccc2)c2cc(Br)c(O)cc12,2.14,3.81,1.76
O=c1c2ccccc2[nH]c2cc(Cl)ccc12,5.11,7.05,0.77
O=C(Nc1cccc(C(F)(F)F)c1)c1ccc(S(=O)(=O)NC2CCN(CC3CCCCC3)CC2)cc1,1.83,1.62,5.57
COc1ccc2nccc([C@@H](O)CN3CCC(NCc4cc5cccc(OCc6ccccc6)c5[nH]4)CC3)c2c1,1.7,0.05,2.01
Cc1cccc2nc(-c3ccc(-c4ccc(C(=O)NCCN5CCCC5)cc4)s3)[nH]c12,1.13,0.54,-0.1
CS(=O)(=O)c1ccc(CCNCc2ccc(-c3ccc(CNC4Cc5ccccc5C4)cc3)nc2)cc1,-0.55,-0.45,2.3
Cc1cccc(C)c1N1CCN(C2CCC(NC(=O)/C=C/c3ccccc3)CC2)CC1 (centres undefined),1.7,1.21,1.49

Compound,inhibition [1] [%],inhibition [2] [%],inhibition [3] [%]
CCOc1ccc(NC(=O)c2cn3nc(-c4ccc(OCC)cc4)cc3nc2C2CCNCC2)cc1,1.5,2.58,3.37
CCS(=O)(=O)Nc1ccc2c(c1)/C(=C(/Nc1ccc(CN3CCCCC3)cc1)c1ccccc1)C(=O)N2,83.1,89.4,82
O=C(NC(=O)c1ccccc1O)c1ccccc1O,-0.08,0.7,0.89
COc1cc(-c2nc(-c3ccccc3)c(-c3ccccc3)[nH]2)cc(OC)c1O,-0.19,-0.87,-1.53
CCc1cc2c3c(N)nc(N)nc3ccc2n1C(C)(C)C,96,94.4,78.4
O=C(/C=C/c1ccc(Cl)c(Cl)c1)NCCCCCN1CCCC(CNC(=O)Nc2ccc(Oc3ccccc3)cc2)C1 (centres undefined),-0.78,0.69,0.61
CCNc1cc(C(=O)N[C@@H](Cc2ccccc2)[C@H](O)CN[C@@H]2CCc3ccccc32)cc(N2CCCCS2(=O)=O)c1,1.06,1.96,1.17
COc1cc2nc(Nc3ccc4c(ccn4Cc4ccccc4)c3)nc(Nc3ccc4c(ccn4Cc4ccccc4)c3)c2cc1OC,1.55,1.97,3.43
COCCCNC(=O)c1ccc(O)c(-c2cc(Cl)cc(Cl)c2)c1,0.32,-2.5,1.9
C(=C(c1cccs1)c1cccs1)c1ccc(CNC2CCN(Cc3ccccc3)CC2)cc1,4.45,6.16,5.77
CC(C)(CNC(=O)[C@@H]1CCCN(CCOc2ccc(F)c(F)c2)C1)c1nc(-c2ccc(Cl)c(O)c2)c(-c2ccncc2)[nH]1,0.3,-0.12,1.28
Cc1ccccc1C1CCN(C2CCC(NC(=O)c3ccc(-c4ccccn4)s3)CC2)CC1 (centres undefined),-4.15,-2.96,-1.37
NCc1ccc(Nc2nccc(Nc3ccc(-c4ccccc4)cc3)n2)cc1,2.28,4.91,0.24
O=C(NC1CCCCN(Cc2ccccc2O)C1)c1ccc(Cl)c(Cl)c1 (centres undefined),7.63,5.13,3.76
Nc1ncc(-c2cn[nH]c2)cc1-c1nc2cc(Cl)cnc2[nH]1,3.35,1.4,1.93
CN(C)CCN1CCN(Cc2ccc(-c3cccc(-c4nc5ccccc5[nH]4)c3)cc2)CC1,-2.11,-0.12,-0.98
